Growth data for 4 molecules are collected here from the supplement of paper PMC9262897, “Low-cost anti-mycobacterial drug discovery using engineered E. coli” (Nature Communications, 2022).

Molecules are shown by their SMILES. Counter-ions that a name gives are not always drawn. ± gives the standard deviation of the averaged measurements.

Holding throughout (test): growth (OD600 after 10 h); higher = more growth (less inhibition)
Assay [1] relates to E. coli TESEC Alr+ wild-type control. The note with it: compound 0.1 mM; raw OD600 reference: median of DMSO wells 0.241, cell-free background 0.041. On the procedure:
(§1)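 TESEC Mtb Alr E. coli, or the Alr+ wild-type control, in 384-well plates with Prestwick library compounds at 0.1 mM and 1% DMSO, across arabinose induction levels of 1E3 to 1E7 nM. Growth is read as OD600 after 10 h at 37 °C in triplicate biological replicates.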

The test system of assay [2] is E. coli TESEC Mtb Alr. The conditions noted are these: compound 0.1 mM. How it is done: as §1
The next assay has as its system E. coli TESEC Mtb Asd. The note with it: compound 0.1 mM. On the procedure: (§2)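 TESEC E. coli strains in which the native enzyme is deleted and replaced by arabinose-inducible Mtb Asd, DapB, CysH or TrpD, each grown in its selective medium. Strains were screened against the Prestwick library at 0.1 mM and 1% DMSO in 384-well format at low and high arabinose induction. Growth is read as OD600 after 10 h in triplicate.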

The test system of the next assay is E. coli TESEC Mtb DapB. The conditions noted are these: compound 0.1 mM. On the procedure: as §2
For assay [3], the system named is E. coli TESEC Alr+ wild-type control. The note with it: compound 0.1 mM; raw OD600 reference: median of DMSO wells 0.49, cell-free background 0.052. On the procedure:
(§3)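 TESEC Mtb Alr E. coli (ΔaraC ΔtolC ΔentC Δalr ΔdadX, arabinose-inducible Mtb Alr) or the Alr+ wild-type control strain, grown in defined M9-fructose medium without D-alanine in 96-well plates with Prestwick library compounds at 0.1 mM and 1% DMSO. Low Alr induction is 0.1 µM arabinose and high induction is 10 mM arabinose.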

The test system of assay [4] is E. coli TESEC Mtb Alr. The conditions noted are these: compound 0.1 mM. How it is done: as §3
The source holds these as a separate data set.

Where [5] appears, read: arabinose 1000 nM, raw OD600 reference: median of DMSO wells 0.294, cell-free background 0.041.
Where [6] appears, read: arabinose 10000 nM, raw OD600 reference: median of DMSO wells 0.264, cell-free background 0.041.
[7] abbreviates: arabinose 100000 nM, raw OD600 reference: median of DMSO wells 0.201, cell-free background 0.041.
Setting [8] is: arabinose 1000000 nM, raw OD600 reference: median of DMSO wells 0.193, cell-free background 0.041.
Where [9] appears, read: arabinose 10000000 nM, raw OD600 reference: median of DMSO wells 0.146, cell-free background 0.041.
[10] abbreviates: arabinose induction (level): High, raw OD600 reference: median of DMSO wells 0.331, cell-free background 0.041.
The mark [11] stands for this setting: arabinose induction (level): Low, raw OD600 reference: median of DMSO wells 0.417, cell-free background 0.041.
[12] abbreviates: arabinose induction (level): High, raw OD600 reference: median of DMSO wells […], cell-free background 0.041.
The mark [13] stands for this setting: arabinose induction (level): Low, raw OD600 reference: median of DMSO wells 0.227, cell-free background 0.041.
Where [14] appears, read: arabinose 100 nM, raw OD600 reference: median of DMSO wells 0.413, cell-free background 0.052.
[15] abbreviates: arabinose 10000000 nM, raw OD600 reference: median of DMSO wells […], cell-free background 0.052.

For the molecule `Clc1cccc(Cl)c1NC1=NCCN1` [Clonidine hydrochloride], the growth in assay [1] was 0.245 ± 0.01; in the assay on E. coli TESEC Mtb Alr [2] (setting [5]), 0.289 ± 0.0065; with E. coli TESEC Mtb Alr [2] (setting [6]) it was 0.261 ± 0.0058; in the assay on E. coli TESEC Mtb Alr [2] (setting [7]), 0.201 ± 0.023; with E. coli TESEC Mtb Alr [2] (setting [8]), 0.173 ± 0.0049; in the assay on E. coli TESEC Mtb Alr [2] (setting [9]), 0.145 ± 0.011. The growth amounted to 0.377 ± 0.03 with E. coli TESEC Mtb Asd (setting [10]); 0.422 ± 0.016 in the assay with E. coli TESEC Mtb Asd (setting [11]); 0.195 ± 0.012 in the assay with E. coli TESEC Mtb DapB (setting [12]); 0.26 ± 0.034 with E. coli TESEC Mtb DapB (setting [13]); 0.462 ± 0.014 in assay [3]; 0.407 ± 0.013 with E. coli TESEC Mtb Alr [4] (setting [14]). In the assay with E. coli TESEC Mtb Alr [4] (setting [15]), the growth was determined as 0.375 ± 0.017.
Take `CCOC(=O)C1=C(C)NC(C)=C(C(=O)OCC)C1c1ccccc1/C=C/C(=O)OC(C)(C)C` [Lacidipine]: the growth in assay [1] stood at 0.2596 ± 0.0023; with E. coli TESEC Mtb Alr [2] (setting [5]), 0.308 ± 0.013; in the assay on E. coli TESEC Mtb Alr [2] (setting [6]), 0.247 ± 0.0068; with E. coli TESEC Mtb Alr [2] (setting [7]), 0.201 ± 0.017; in the assay with E. coli TESEC Mtb Alr [2] (setting [8]), 0.119 ± 0.0029; with E. coli TESEC Mtb Alr [2] (setting [9]), 0.156 ± 0.0078. Further, the growth in the assay on E. coli TESEC Mtb Asd (setting [10]) was 0.299 ± 0.12; with E. coli TESEC Mtb Asd (setting [11]), 0.346 ± 0.043; with E. coli TESEC Mtb DapB (setting [12]), 0.157 ± 0.0032; with E. coli TESEC Mtb DapB (setting [13]), 0.182 ± 0.0034; in assay [3] it was 0.521 ± 0.056; with E. coli TESEC Mtb Alr [4] (setting [14]) it was 0.429 ± 0.017. Further, the growth in the assay on E. coli TESEC Mtb Alr [4] (setting [15]) amounted to 0.322 ± 0.023.
For `CC(C)(C)CC(C)(C)c1ccc(OCCOCC[N+](C)(C)Cc2ccccc2)cc1` [Benzethonium chloride], the growth in assay [1] amounted to 0.0416 ± 0.00072; in the assay on E. coli TESEC Mtb Alr [2] (setting [5]) it was 0.0415 ± 0.0011; in the assay on E. coli TESEC Mtb Alr [2] (setting [6]), 0.0413 ± 0.0002; with E. coli TESEC Mtb Alr [2] (setting [7]), 0.0425 ± 0.0011; in the assay on E. coli TESEC Mtb Alr [2] (setting [8]), 0.04103 ± 0.00021; in the assay on E. coli TESEC Mtb Alr [2] (setting [9]) it was 0.0418 ± 0.00044. Further, the growth in the assay with E. coli TESEC Mtb Asd (setting [10]) worked out at 0.0499 ± 0.00098; in the assay on E. coli TESEC Mtb Asd (setting [11]), 0.0496 ± 0.0017; in the assay on E. coli TESEC Mtb DapB (setting [12]), 0.0485 ± 0.0028; in the assay on E. coli TESEC Mtb DapB (setting [13]) it was 0.0496 ± 0.0014; in assay [3], 0.04753 ± 0.00035; with E. coli TESEC Mtb Alr [4] (setting [14]), 0.0552 ± 0.0016. Besides, the growth with E. coli TESEC Mtb Alr [4] (setting [15]) was 0.0504 ± 0.00059.
For the molecule `Cc1c(O)c(=O)n(-c2ccccc2)n1C` [Antipyrine, 4-hydroxy], the growth worked out at 0.2468 ± 0.00085 in assay [1]; 0.289 ± 0.012 in the assay on E. coli TESEC Mtb Alr [2] (setting [5]); 0.252 ± 0.0096 in the assay on E. coli TESEC Mtb Alr [2] (setting [6]); 0.211 ± 0.0099 in the assay with E. coli TESEC Mtb Alr [2] (setting [7]); 0.182 ± 0.004 in the assay with E. coli TESEC Mtb Alr [2] (setting [8]); 0.154 ± 0.0051 with E. coli TESEC Mtb Alr [2] (setting [9]). In addition, the growth amounted to 0.338 ± 0.034 in the assay on E. coli TESEC Mtb Asd (setting [10]); 0.375 ± 0.01 in the assay with E. coli TESEC Mtb Asd (setting [11]); 0.184 ± 0.01 in the assay with E. coli TESEC Mtb DapB (setting [12]); 0.206 ± 0.032 in the assay on E. coli TESEC Mtb DapB (setting [13]); 0.507 ± 0.069 in assay [3]; 0.405 ± 0.0081 in the assay on E. coli TESEC Mtb Alr [4] (setting [14]). In the assay with E. coli TESEC Mtb Alr [4] (setting [15]), the growth stood at 0.37 ± 0.033.
